In the library only some 1.3% were active in any assay of this set; here they are far more common.
SARS PLpro yeast = qHTS of Yeast-based Assay for SARS-CoV PLP. Potency, µM (titrated, usually from 32.9 µM), inactives show top-dose activity, positive = growth rescue, hits mostly activators. 330,000 compounds, 0.19% hits. AID 485353, 2010. S. cerevisiae expressing SARS-CoV PLpro, growth rescue; calls by dose curve; also: 0% is about no effect; nearly all actives have a fitted effect of over 55% in size
AmpC detergent = qHTS Inhibitors of AmpC Beta-Lactamase (assay with detergent); AID 485294, 2010; P00811; 370,000 compounds, 0.041% hits; Potency, µM (top dose mostly 114 µM), without a hit: at the highest dose activity change, negative = inhibition, actives largely listed as inhibitors; AmpC hydrolysis of nitrocefin, absorbance 480 nm, 0.01% Triton;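 also: 0% = no-compound wells and -100% = no-enzyme wells; nearly all actives have a fitted effect of over 25% in size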
Target sequence (P00811 whole entry, looked up): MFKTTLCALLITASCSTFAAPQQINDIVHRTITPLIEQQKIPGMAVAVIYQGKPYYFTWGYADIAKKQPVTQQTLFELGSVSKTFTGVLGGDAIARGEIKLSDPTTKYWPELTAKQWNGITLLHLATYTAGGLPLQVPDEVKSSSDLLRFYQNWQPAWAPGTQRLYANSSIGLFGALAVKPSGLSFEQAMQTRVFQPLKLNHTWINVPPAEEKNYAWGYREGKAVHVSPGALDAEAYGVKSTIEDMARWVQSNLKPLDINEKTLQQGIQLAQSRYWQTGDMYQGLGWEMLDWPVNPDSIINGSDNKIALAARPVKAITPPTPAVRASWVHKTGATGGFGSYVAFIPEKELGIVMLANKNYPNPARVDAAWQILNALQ
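20 mM phosphate pH 7.0 + 0.01% (detergent screen) or 0.0001% Triton X-100; 5.3 nM AmpC reagent; cpd preinc 15 min RT; nitrocefin (800 uM stock) to start; A480 q20 s × 4 min; Activity was normalised to no-enzyme and no-compound control wells.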
VACV mCherry inh = qHTS for Stage-Specific Inhibitors of Vaccinia Orthopoxvirus: mCherry Reporter Primary qHTS | Vaccinia virus mCherry reporter infection, fluorescence | Potency, µM (highest dose often 36.5 µM), without a hit: at the highest dose activity change, negative = inhibition, usual class: inhibitors | 310,000 compounds, 0.63% hits; calls by dose curve; tested in A549 cells; also: % is scaled to controls: 0 for no effect and ±100 for the full control effect; nearly all actives have a fitted effect of over 35% in size
AmpC no deterg = qHTS Inhibitors of AmpC Beta-Lactamase (assay without detergent) | Potency, µM (top dose mostly 57.1 µM), for the others: at the top dose activity change, negative = inhibition, hits mostly inhibitors | 330,000 compounds, 0.52% hits | P00811 | AmpC nitrocefin hydrolysis, absorbance 480 nm, 0.0001% Triton;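 also: plate controls were no compound for no effect and no enzyme for full effect; nearly all actives have a fitted effect of over 20% in size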
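AmpC (5.3 nM in the dispensed reagent) in 20 mM phosphate pH 7.0 with 0.01% (detergent screen) or 0.0001% Triton X-100 was preincubated with compounds for 15 min at room temperature. Nitrocefin was then added from an 800 uM solution, and hydrolysis was followed at 480 nm.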
VACV Venus inh = qHTS for Stage-Specific Inhibitors of Vaccinia Orthopoxvirus: Venus Reporter Primary qHTS; Vaccinia virus Venus reporter expression, fluorescence; Potency, µM (doses to about 36.5 µM), without a hit: top-dose activity change, negative = inhibition, actives largely listed as inhibitors; 330,000 compounds, 0.46% hits; AID 720580, 2013; calls by dose curve; tested in A549 cells; also: % is scaled to controls: 0 for no effect and ±100 for the full control effect; nearly all actives have a fitted effect of over 30% in size
Numbers without * were called inactive; [ ] = remark or other dose. Unless noted, calls follow the shape of the dose curve; as a rule, active = well fitted curve in the direction sought with a large enough effect; inconclusive = small, poorly fitted or top-dose-only effect, or another doubt; inactive = no such curve, though single readings can be large; an effect the other way counts as inactive or inconclusive. Potency is read from the fitted curve at half-maximal effect.

For CN(C)c1ccc(/C=N/NC(N)=S)cc1[N+](=O)[O-] the results were SARS PLpro yeast 9%, AmpC detergent 2%, VACV mCherry inh 3.5µM*, AmpC no deterg -12% and VACV Venus inh 4µM*.
O=C(COC(=O)c1ccc(NS(=O)(=O)c2cccs2)cc1O)NCc1ccccc1 was read as SARS PLpro yeast 1%, AmpC detergent 2%, VACV mCherry inh -10%, AmpC no deterg -24% and VACV Venus inh -13%.
`CC(=O)c1c(C)[nH]c(C(=O)OC(C)C(=O)Nc2cc(S(=O)(=O)N3CCCCC3)ccc2Cl)c1C` (configuration not stated) gave SARS PLpro yeast 22%, AmpC detergent -10%, VACV mCherry inh -13%, AmpC no deterg 7.9µM* and VACV Venus inh -9%.
COc1cccc(C2c3c(-c4ccccc4O)n[nH]c3C(=O)N2CCc2ccc(OC)c(OC)c2)c1 (configuration not stated) was read as AmpC detergent -2%, VACV mCherry inh -16% and VACV Venus inh -13%.
`C=CC(=O)Nc1cccc(Oc2ccnc3[nH]ccc23)c1` gave VACV mCherry inh inconclusive and VACV Venus inh 5.6µM*.
COc1ccccc1OCc1ccc(C(=O)NCc2ccco2)o1 was read as SARS PLpro yeast 2%, AmpC detergent 0%, VACV mCherry inh -20%, AmpC no deterg 0.28µM* and VACV Venus inh -4%.
Screening CCOC(=O)c1sc(=S)n(-c2ccc(OC)cc2)c1C returned SARS PLpro yeast 0%, AmpC detergent 4%, VACV mCherry inh inactive, AmpC no deterg -13% and VACV Venus inh -8%.
`Cc1cccc(C(=O)N2CCc3cc(CNS(=O)(=O)c4ccc(F)c(Cl)c4)ccc32)c1` gave AmpC detergent 6%, VACV mCherry inh -16% and VACV Venus inh -15%.
Screening CCC(C)NC(=O)c1nc2c(nnn2Cc2ccccc2Cl)c(=O)[nH]1 (configuration not stated) returned SARS PLpro yeast 1%, AmpC detergent -3%, VACV mCherry inh -14%, AmpC no deterg -22% and VACV Venus inh -1%.
`CCCCn1cnc2c(c(-c3ccccc3)c(-c3ccccc3)n2Cc2ccco2)c1=N` gave SARS PLpro yeast 0%, AmpC detergent -1%, VACV mCherry inh inactive, AmpC no deterg 88% and VACV Venus inh -20%.
O=C(NC1CCCc2ccccc21)c1ccc(=O)[nH]c1 (configuration not stated) was read as SARS PLpro yeast -1%, AmpC detergent -11%, VACV mCherry inh -9%, AmpC no deterg 9% and VACV Venus inh -1%.
For COCc1nnc(NC(=O)c2ccc(S(=O)(=O)N(C)c3ccccc3)cc2)o1 the results were SARS PLpro yeast -3%, AmpC detergent inconclusive, VACV mCherry inh -22%, AmpC no deterg 40µM* and VACV Venus inh -11%.
`Cc1cc(C(=O)OCC(=O)Nc2sc3c(c2C#N)CCC(C)C3)c2ccccc2n1` (configuration not stated) gave SARS PLpro yeast -7%, AmpC detergent 2%, VACV mCherry inh -26%, AmpC no deterg 14µM* and VACV Venus inh -20%.
CN(C)c1ccc(NC(=O)Nc2cccc(Cl)c2)cc1 was read as SARS PLpro yeast -8%, AmpC detergent inconclusive and AmpC no deterg 5µM*.
Screening CC(C)Cc1ccc(C(C)C(=O)Nc2nccs2)cc1 (configuration not stated) returned SARS PLpro yeast -7%, AmpC detergent 4%, VACV mCherry inh -15%, AmpC no deterg -52% and VACV Venus inh -10%.
Cc1onc(-c2ccccc2)c1C(=O)NC(=S)NNC(=O)c1ccc(O)cc1 was read as SARS PLpro yeast 1%, AmpC detergent -11%, VACV mCherry inh -18%, AmpC no deterg -37% and VACV Venus inh -22%.
`OC[C@H]1OC([S-])[C@H](O)[C@@H](O)[C@@H]1O.[Au+]` (some centres not stated) gave VACV mCherry inh -15% and VACV Venus inh -1%.
S=c1[nH]nc(-c2cc(-c3ccco3)[nH]n2)n1-c1cccc2ccccc12 was read as SARS PLpro yeast 6%, AmpC detergent -13% and AmpC no deterg 18µM*.
For Cc1csc(Sc2ccc(S(=O)(=O)N3CCCC3)cn2)n1 the results were SARS PLpro yeast -6%, AmpC detergent 0%, VACV mCherry inh 8.9µM*, AmpC no deterg -8% and VACV Venus inh inconclusive.
`CC(OC(=O)c1ccc(NC(=O)CC#N)cc1)C(=O)Nc1ccc(Oc2ccccc2)cc1` (configuration not stated) gave SARS PLpro yeast inconclusive, AmpC detergent 7% and AmpC no deterg 6.3µM*.
`Nc1ncnc2c1ncn2C1OC(CO)C(O)C1O` (configuration not stated) gave SARS PLpro yeast -5%, AmpC detergent inconclusive, VACV mCherry inh -6%, AmpC no deterg -16% and VACV Venus inh 6%.
`O=C(NCC(c1cccnc1)N1CCOCC1)C(=O)Nc1cccc(Cl)c1` (configuration not stated) gave AmpC detergent 14%, VACV mCherry inh -11% and VACV Venus inh -10%.
For COc1cc(-c2cc(N)n(S(=O)(=O)c3ccc(F)cc3)n2)cc(OC)c1OC the results were SARS PLpro yeast 2%, AmpC detergent inconclusive, VACV mCherry inh -29%, AmpC no deterg -39% and VACV Venus inh inconclusive.
Cc1ccsc1CN1CCc2nnc(CCNC(=O)c3ccc(F)cc3)n2CC1 was read as VACV mCherry inh inactive and VACV Venus inh -18%.
For O=c1[nH]c2c(s1)C(c1ccc(O)cc1)C1C3CCC(C3)C1S2 (configuration not stated) the results were SARS PLpro yeast 0%, AmpC detergent -14%, VACV mCherry inh inconclusive, AmpC no deterg 45µM* and VACV Venus inh -18%.
Screening COc1ccccc1C1CN(Cc2cccc3nccnc23)Cc2ccccc2O1 (configuration not stated) returned VACV mCherry inh -16% and VACV Venus inh -12%.
`CC(C)(C)c1ccc(/C=C(\c2nc3ccccc3[nH]2)S(=O)(=O)c2ccccc2)cc1` gave VACV mCherry inh 14µM* and VACV Venus inh inconclusive.
`CC(C)Oc1ccc(Br)cc1/C=N\NC(N)=S` gave SARS PLpro yeast 15%, AmpC detergent -3%, VACV mCherry inh 5.6µM*, AmpC no deterg -30% and VACV Venus inh 7.9µM*.
`CCN1CCN(C(c2cccs2)C(C)NC(=O)NC2CCCCC2)CC1` (configuration not stated) gave SARS PLpro yeast 6%, AmpC detergent inconclusive, VACV mCherry inh -22%, AmpC no deterg 45µM* and VACV Venus inh 5%.
